Values without a mark were called inactive.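 The calls were made as follows: active = at least 20% inhibition of 6-phosphogluconate dehydrogenase activity; inactive = the rest.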

6-phosphogluconate dehydrogenase, decarboxylating (Homo sapiens), sequence (P52209 whole entry, looked up): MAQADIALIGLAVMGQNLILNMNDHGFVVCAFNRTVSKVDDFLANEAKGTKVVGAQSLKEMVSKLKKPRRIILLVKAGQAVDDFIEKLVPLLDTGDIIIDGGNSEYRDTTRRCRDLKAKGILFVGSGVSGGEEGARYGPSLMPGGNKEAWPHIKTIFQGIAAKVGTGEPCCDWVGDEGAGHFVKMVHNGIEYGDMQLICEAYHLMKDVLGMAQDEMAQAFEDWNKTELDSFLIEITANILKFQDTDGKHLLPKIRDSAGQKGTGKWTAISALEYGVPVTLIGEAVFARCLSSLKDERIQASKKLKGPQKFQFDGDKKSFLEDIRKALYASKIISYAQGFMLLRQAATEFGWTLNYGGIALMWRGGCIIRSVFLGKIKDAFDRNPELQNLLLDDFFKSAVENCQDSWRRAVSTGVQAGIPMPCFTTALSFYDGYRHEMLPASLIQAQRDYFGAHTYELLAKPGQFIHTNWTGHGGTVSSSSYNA

This assay addresses 6-phosphogluconate dehydrogenase, decarboxylating (Homo sapiens) (UniProt P52209). Briefly: inhibition of human phosphogluconate dehydrogenase – biochemical, recombinant enzyme, NADPH absorbance, primary screen (AID 1159550). The following applies: recombinant 6PGD, NADPH absorbance 341 nm; at 10 µM; active compounds read high.
In the case of `COP(=O)(NC(C)=O)SC` (centres undefined), the inhibition is -9.95%.

As to `CC(=O)[C@H]1CC[C@H]2[C@@H]3CC[C@H]4C[C@@H](O)CC[C@]4(C)[C@H]3CC[C@]12C`, the inhibition is -19.3%.

As to `COP(N)(=O)SC` (centres undefined), the inhibition was 4.36%.

With `CCOCN(C(=O)CCl)c1c(C)cccc1CC`, the inhibition was 4.9%.

Turning to `C/C=C(\C)C(=O)OC1CCC2(C)C3CCC4C5(O)CC(O)C6(O)C(CN7CC(C)CCC7C6(C)O)C5(O)CC42OC13O` (centres undefined), the inhibition is 6.21%.

On to `CCN1CC2(COC)C(O)CC(OC)C34C5CC6(O)C(OC)C(O)C(OC(C)=O)(C5C6OC(=O)c5ccccc5)C(C(OC)C23)C14` (centres undefined), for which the inhibition was 17.1%.

For the molecule `CC(=O)O[C@@H]1[C@H]2CC[C@H]3[C@@](C)(O)[C@@H]4C[C@H](O)C(C)(C)[C@@]4(O)[C@H](O)C[C@@]13C[C@@]2(C)O`, the inhibition is 8.37%.

Consider `CC[C@H](C)C(=O)O[C@@H]1C[C@@]2(C)[C@H](c3ccoc3)OC(=O)C[C@]23OC2(C)O[C@@]34[C@H](OC(=O)C(C)C)C3(O)[C@@H](OC(=O)[C@@]5(C)O[C@@H]5C)C5(C)C[C@]3(O)[C@](C)([C@H]5CC(=O)OC)[C@@]14O2` (some centres undefined), for which the inhibition is 3.98%.

Turning to `O=S1OCC2C(CO1)C1(Cl)C(Cl)=C(Cl)C2(Cl)C1(Cl)Cl` (centres undefined), the inhibition was 5.97%.

With `C[C@]12CCC(=O)C=C1CCc1ccc(O)cc12`, the inhibition is -3.52%.

As to `C=C(C)[C@H]1Cc2c(ccc3c(=O)c4c(oc23)COc2cc(OC)c(OC)cc2-4)O1`, the inhibition was -6.24%.

For `C#CCOS(=O)OC1CCCCC1Oc1ccc(C(C)(C)C)cc1` (centres undefined), the inhibition was -21.1%.

For the molecule `CCC1C2CC3C4N(C)c5ccccc5C45CC(C2C5O)N3C1O` (centres undefined), the inhibition is 6.73%.

With `CCCCSP(=O)(SCCCC)SCCCC`, the inhibition was 10.6%.

Consider `NCC(CC(=O)O)c1ccc(Cl)s1` (centres undefined), for which the inhibition was -3.23%.

Turning to `C[C@]12CCC3C(CC[C@H]4C[C@@H](Cl)CC[C@]34C)C1CCC2=O` (some centres undefined), the inhibition is -16.8%.

On to `CC(C)OC(=O)Nc1cccc(Cl)c1`, for which the inhibition was -6.1%.

Turning to `ClC1=C(Cl)[C@@]2(Cl)[C@@H]3[C@H]4C[C@@H]([C@H]5O[C@@H]45)[C@H]3[C@@]1(Cl)C2(Cl)Cl`, the inhibition was -14%.

On to `C[C@]12CC[C@H](O)C[C@H]1CC[C@@H]1[C@@H]2[C@H](O)C[C@]2(C)[C@@H](C3=CC(=O)OC3)CC[C@]12O`, for which the inhibition is 11.1%.

As for `CCOP(=S)(OCC)SCCSCC`, the inhibition was 3.96%.

Consider `CC[C@@H](C)C(=O)O[C@H]1[C@H](O)[C@H]2[C@@H](CN3C[C@@H](C)CC[C@H]3[C@@]2(C)O)[C@@H]2C[C@]34O[C@]5(O)[C@@H](OC(=O)[C@@](C)(O)[C@@H](C)O)CC[C@@]3(C)[C@@H]5[C@@H](OC(C)=O)[C@@H](OC(C)=O)[C@H]4[C@@]21O`, for which the inhibition is 7.64%.

`CC(=O)O[C@H]1CC[C@]2(C)C3CC[C@]4(C)[C@@H](C5=CC(=O)OC5)[C@@H](OC(C)=O)C[C@]4(O)C3CC[C@@H]2C1` (some centres undefined): the inhibition is 0.446%.

For the molecule `CC1(C)C(O)CC(O)C2(C)C1CC(O)C1(C)C2CCC2(C)C(c3ccoc3)OC(=O)C3OC321` (centres undefined), the inhibition is -7.21%.

For `CCc1cccc(CC)c1N(COC)C(=O)CCl`, the inhibition is -1.98%.

For the molecule `C[C@@H]1CC[C@@]2(OC1)O[C@H]1[C@@H](O)[C@H]3[C@@H]4CC[C@H]5C[C@@H](O[C@@H]6O[C@H](CO)[C@H](O[C@@H]7O[C@H](CO)C(O)[C@H](O[C@@H]8OC[C@@H](O)[C@H](O)[C@H]8O)[C@H]7O[C@@H]7O[C@H](CO)[C@H](O)[C@H](O[C@@H]8O[C@H](CO)[C@@H](O)[C@H](O)[C@H]8O)[C@H]7O)[C@H](O)[C@H]6O)[C@H](O)C[C@]5(C)[C@H]4CC[C@]3(C)[C@H]1[C@@H]2C` (some centres undefined), the inhibition is -7.91%.

As to `ClC1=C(Cl)[C@]2(Cl)[C@H]3[C@H]([C@@H]4C=C[C@H]3C4)[C@@]1(Cl)C2(Cl)Cl`, the inhibition was 6.64%.

Take `ClC(Cl)=C(c1ccc(Cl)cc1)c1ccc(Cl)cc1`: the inhibition was -15%.

For `CO[C@H]1[C@H](O)[C@H](O[C@H]2CC[C@@]3(C=O)[C@H](CC[C@@H]4[C@@H]3CC[C@]3(C)[C@@H](C5=CC(=O)OC5)CC[C@]43O)C2)O[C@@H](C)[C@@H]1O`, the inhibition was -22%.

As for `C[C@]12C=CC(=O)C=C1CC[C@@H]1[C@@H]2CC[C@]2(C)C(=O)CC[C@@H]12`, the inhibition is -9.35%.

Consider `CC1=CC(=O)C2=C(C)C[C@H](O)[C@H]3[C@H](C)C(=O)O[C@@H]3C12` (some centres undefined), for which the inhibition is -7.67%.

Regarding `C=C1[C@@H]2CC[C@H]3[C@]4(C)C[C@H](O[C@@H]5O[C@H](CO)[C@@H](OS(=O)(=O)O)[C@H](OS(=O)(=O)O)[C@H]5OC(=O)CC(C)C)C[C@@H](C(=O)O)[C@H]4CC[C@]3(C2)[C@H]1O`, the inhibition was 5.29%.

For the molecule `CCC(=O)Nc1ccc(Cl)c(Cl)c1`, the inhibition was -20.3%.

As for `ClC1=C(Cl)C2(Cl)C3C(Cl)C=CC3C1(Cl)C2(Cl)Cl` (centres undefined), the inhibition was 0.441%.

For the molecule `CCOP(=S)(OCC)SCSCC`, the inhibition is 7.84%.

As to `COC1C(O)C(O[C@H]2CC[C@]3(C=O)C4C(OC(C)=O)C[C@]5(C)[C@@H](C6=CC(=O)OC6)CC[C@]5(O)C4CC[C@]3(O)C2)OC(C)C1OC(C)=O` (some centres undefined), the inhibition was 10.3%.

Consider `CC1CC(O)C2(O)C13CC(=O)OCC2(C)C(C)(O)C(=O)C3` (centres undefined), for which the inhibition is 17.6%.

Take `CNC(=O)O/N=C(/C)SC`: the inhibition is -23.1%.

`C=C(C)C(=O)/C(=C/C(=O)O)OC`: the inhibition was 12.8%.

For the molecule `c1cc2c(cc1[C@H]1OC[C@@H]3[C@H]1CO[C@H]3c1ccc3c(c1)OCO3)OCO2`, the inhibition is -14.7%.

The values above are taken from PubChem BioAssay.
